# The campaign covered roughly 310,000 compounds. About 14,000 (4.5%) showed an effect of 50% or more. The effect is printed as a negative number. The full list was thinned out, with strong results kept by preference.
# Target: human ether-à-go-go-related gene (hERG) potassium channel (human, UniProt Q12809)
# Test: primary screen, population patch clamp on CHO cells stably expressing hERG; higher = less effect of the substance
# 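Note: peak tail current of the secondary pulse compared with the same well before compound.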
# human ether-à-go-go-related gene (hERG) potassium channel, sequence (Q12809 whole entry, looked up): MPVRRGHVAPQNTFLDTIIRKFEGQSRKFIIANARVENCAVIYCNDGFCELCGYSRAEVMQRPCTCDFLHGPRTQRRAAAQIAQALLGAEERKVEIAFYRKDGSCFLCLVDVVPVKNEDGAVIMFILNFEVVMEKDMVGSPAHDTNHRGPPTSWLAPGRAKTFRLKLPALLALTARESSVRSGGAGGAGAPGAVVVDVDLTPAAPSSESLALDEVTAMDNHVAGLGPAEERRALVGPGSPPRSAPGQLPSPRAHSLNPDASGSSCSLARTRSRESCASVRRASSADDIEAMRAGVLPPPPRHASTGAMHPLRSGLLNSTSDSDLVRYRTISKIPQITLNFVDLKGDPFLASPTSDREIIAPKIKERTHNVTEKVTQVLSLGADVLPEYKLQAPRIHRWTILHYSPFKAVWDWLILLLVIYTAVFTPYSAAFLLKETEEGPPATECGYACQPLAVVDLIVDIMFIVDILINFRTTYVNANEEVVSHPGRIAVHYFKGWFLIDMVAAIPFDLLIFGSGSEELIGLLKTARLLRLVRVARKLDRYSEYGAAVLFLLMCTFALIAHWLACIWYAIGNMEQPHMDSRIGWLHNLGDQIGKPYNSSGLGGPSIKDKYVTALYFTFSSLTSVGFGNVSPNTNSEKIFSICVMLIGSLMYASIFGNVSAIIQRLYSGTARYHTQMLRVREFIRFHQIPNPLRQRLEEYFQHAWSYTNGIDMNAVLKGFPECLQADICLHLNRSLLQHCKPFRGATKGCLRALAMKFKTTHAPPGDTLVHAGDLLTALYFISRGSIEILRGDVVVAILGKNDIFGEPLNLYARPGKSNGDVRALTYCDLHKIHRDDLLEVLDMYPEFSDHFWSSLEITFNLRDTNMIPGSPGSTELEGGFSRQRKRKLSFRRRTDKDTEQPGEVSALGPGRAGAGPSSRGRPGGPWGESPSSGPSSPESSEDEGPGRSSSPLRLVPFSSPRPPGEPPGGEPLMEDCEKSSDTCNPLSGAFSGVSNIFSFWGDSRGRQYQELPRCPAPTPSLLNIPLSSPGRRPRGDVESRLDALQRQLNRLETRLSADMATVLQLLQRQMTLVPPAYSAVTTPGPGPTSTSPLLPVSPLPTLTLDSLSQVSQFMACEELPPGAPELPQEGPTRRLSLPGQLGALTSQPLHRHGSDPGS
row,Structure (SMILES),"hERG current change (%, negative = inhibition) at 10uM [%]"
1,COc1ccc(OC)c(S(=O)(=O)N2Cc3ccccc3CC2C(=O)Nc2nccs2)c1 (centres unmarked),22.2
2,COc1cccc(NC(=O)Cn2cc(C(=O)C3CC3)c3ccccc32)c1,0.319
3,COc1ccc(NC(=S)NC2CC3CCC(C2)N3Cc2ccco2)cc1 (centres unmarked),-30.1
4,Cc1cc(N2CCCCC2)nc2ccc(NC(=O)c3ccc(Br)o3)cc12,-52.9
5,O=C(N/N=C/c1ccc(-c2cccc(C(F)(F)F)c2)o1)c1ccccc1Br,3.21
6,C=CCOc1ccc(/C=C/C(C)=N\O)cc1,4.84
7,CCOC(=O)C1=C(C)Nc2nc(SC)nn2C1c1ccc(C(=O)OC)cc1 (centres unmarked),5.26
8,Cl.O=C(CNC1CCN(Cc2ccccc2)CC1)Nc1ccc(S(=O)(=O)N2CCCCC2)cc1,-69.7
9,COCCCn1c(SCC(=O)Nc2ccc(C(=O)OC)cc2)nc2ccccc2c1=O,-25.6
10,CN(C)c1ccc(C(CC(=O)O)NC(=O)c2ccc(Cl)cc2)cc1 (centres unmarked),-9.38
11,Cc1cc(NC(=O)CSc2ccc(Cl)cc2)no1,-3.36
12,COc1ccc(NC(=S)N(CCN(C)C)C(C)c2ccncc2)cc1Cl (centres unmarked),-59.9
13,CC(Sc1nnc(-c2ccc(OC(F)F)cc2)n1N)C(=O)NCC1CCCO1 (centres unmarked),-24.2
14,CC1CCC(C(C)C)C(OC(=O)CSc2nnc(N)s2)C1 (centres unmarked),3.01
15,N#CCc1c(C#N)c(N)nc(N2CCN(S(=O)(=O)c3ccccc3)CC2)c1C#N,-0.357
16,N#CC1(NC(=O)COc2ccc3oc4ccccc4c3c2)CCCCC1,12.1
17,CCN(CC)Cc1c(C(=O)N/N=C/c2ccncc2)nnn1-c1nonc1N,-55.9
18,COc1ccccc1NC(=O)COC(=O)CC(C)(C)CC1=NS(=O)(=O)c2ccccc2N1,-69.9
19,Cc1cc(OCCOCCN(C)CCO)cc(C)c1Cl,-40.9
20,Cc1cccc(-n2c(SCC(N)=O)nnc2-c2ccco2)c1,-1.07
21,CCN(CC(=O)NCc1ccc(Cl)cc1)C(=O)c1cnc(Cl)c(Cl)c1,5.29

row,Structure (SMILES),"hERG current change (%, negative = inhibition) at 10uM [%]"
1,O=C(CC(c1ccccc1)c1cc(Cl)ccc1O)N1CCCC1 (centres unmarked),-17.5
2,Cc1ccc2c(ccc[n+]2CC(=O)c2ccccc2)c1.[Br-],-13.1
3,CC(C)(C)NC(=O)C(c1ccccn1)N(C(=O)C1CSC(=O)C1)c1ccc(F)cc1 (centres unmarked),6.26
4,O=C(CCn1c(=O)oc2ccccc21)NCCCN1CCN(c2ccc(F)cc2)CC1,-66.2
5,COC(=O)c1ccc(CSc2nnc3n(Cc4ccccc4OC)c(=O)c4ccccc4n23)o1,-19.3
6,Cc1cccc(-c2nnc(SCC(=O)Nc3nc4c(s3)CCCC4)n2C)c1,-37.3
7,Cl.N=c1c2c(n(Cc3ccc(Cl)c(Cl)c3)c3c1CCC3)CCCC2,-15.8
8,COc1ccc(C2C(C#N)=C(N)N(N(C)C)C3=C2C(=O)CCC3)cc1 (centres unmarked),9.88
9,O=C(CSc1nc(NS(=O)(=O)c2ccccc2)cc(=O)[nH]1)Nc1ccc(F)cc1,10.7
10,O=C(OCc1ccccc1)/C(=C/c1cccc(Br)c1)NC(=O)c1ccco1,-52.5
11,CCc1ccc(N(CC)c2ncnc3nc[nH]c23)cc1,-4.89
12,CCCCCCCCS(=O)C1CS(=O)(=O)CC1O (centres unmarked),5.75
13,N=c1c2c3c(sc2ncn1Cc1ccco1)CCCCC3,-62
14,COc1ccc(OCC(=O)N/N=C/c2ccncc2)cc1,17.9
15,CN1CCN(CC(=O)Nc2c(C(=O)C3CC3)oc3ccccc23)CC1,-52.4
16,CCCCN(C(=S)Nc1cccc(SC)c1)C1CCN(C(C)=O)CC1,-28.9
17,COc1cccc(OC)c1OCCN1CCCC1,15.8
18,O=C(NC(=O)c1ccccc1F)Nc1nc(-c2cccs2)cc(C(F)(F)F)n1,4.49
19,CN1CCN(c2ccc(-c3cccc(NC(=O)COc4ccccc4)c3)nn2)CC1,-35.9
20,COc1ccc(C(CCN(Cc2ccc(OC)c(OC)c2)C(C)=O)c2ccccc2)cc1 (centres unmarked),-33.9
21,Cc1cccc2cc(/C=N/NC(=O)c3ccccc3O)c(Cl)nc12,-2.17

row,Structure (SMILES),"hERG current change (%, negative = inhibition) at 10uM [%]"
1,O=C(NCCCN1CCOCC1)/C(=C/c1ccco1)NC(=O)c1ccccc1,1.44
2,COC(=O)CSc1nnc2n(-c3ccc(OC)cc3)c(=O)c3c4c(sc3n12)CCCCC4,-10.6
3,CCOc1ccc(C(=O)c2cccs2)cc1,-6.82
4,CCOC(=O)c1sc(NC(=S)NC(=O)C23CC4CC(CC(C4)C2)C3)cc1C,20.2
5,CC(COc1ccccc1)N1CCC(CO)(Cc2ccccc2)CC1 (centres unmarked),-50.6
6,Cc1ccc2c(c1)c1nnc(SCC(=O)N3CCCc4ccccc43)nc1n2CC(=O)O,20.2
7,CCC(C)NC(=O)CSc1ccc(S(=O)(=O)N2CCN(Cc3ccccc3)CC2)cn1 (centres unmarked),-16.6
8,CCOc1ccc(C2=CSC3=NCCN23)cc1[N+](=O)[O-],-75.5
9,Cn1c(CNc2ccc(Cl)cc2)nnc1SCCN1CCCCC1,-46.4
10,Cc1ccc(C(=O)N2CCC(C(=O)c3c(C)cc(C)cc3C)CC2)cc1,-38.5
11,O=C(C(=O)N1CCOCC1)c1cn(Cc2ccc(F)cc2)c2ccccc12,-32
12,O=C(Cn1nnc(-c2ccccc2Cl)n1)N/N=C/c1ccc(-c2cccc(Cl)c2)o1,2.26
13,Cc1nc2ccc(C(=O)Nc3ccccc3Cl)cc2s1,10.5
14,Br.COc1ccc(C2=CSC3=NCCN23)cc1OC,-6.58
15,COc1ccccc1NC(=O)c1nnn(Cc2ccccc2)c1NC(C)=O,2.36
16,CN(C)CCn1cnc2c(c1=N)C(c1ccccc1)c1ccc3ccccc3c1O2 (centres unmarked),-79.2
17,CS(=O)(=O)c1nc(S(=O)(=O)c2ccc(Cl)cc2)c(NCCCN2CCOCC2)s1,-46.8
18,O=C(NCCCN1CCN(c2ccc(F)cc2)CC1)c1cccc(N2CCCC2=O)c1,-48.5
19,CN1C[C@@H]2C[C@@H](c3cccn3-c3nccs3)N3CCC[C@@]23C1=O,-19.2
20,CCn1c(COc2cccc(OC)c2)nnc1SCC(=O)Nc1cccc(OC)c1,-41.1

# Reference: article PMC4336329 (PLoS ONE, 2015)
